In the supplement of paper PMC10849652:
About 8,800 targets were measured; listed, in parts, are those with a hit and a random draw of the rest. About 0.5% of all pairs of compound and target were hits.

Key:
Assay in all cases: log2 fold change, soluble protein after heating vs DMSO (PISA); higher = thermal stabilisation; K562 lysate, 10 uM; active = over 0.2 and 3.5 SD of the protein, either way, in both replicates (recomputed)
vemurafenib = compound: CCCS(=O)(=O)Nc1ccc(F)c(C(=O)c2c[nH]c3ncc(-c4ccc(Cl)cc4)cc23)c1F [vemurafenib]
Procedure, shortened: (§1)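 K562 pellets were dounce-homogenised in PBS pH 7.4 with 1 mM MgCl2, and the crude extract at 1 mg/mL protein was treated with 10 μM compound for 30 min. Aliquots were heated for 3 min across 48°C-58°C, pooled, and brought to 0.5% NP-40 at 4°C; soluble protein was the supernatant after 21,000xg for 90 min. Soluble protein was quantified by TMTpro 16plex LC-MS/MS with channel sums equalised, and reported as log2 fold change in thermal stability against DMSO controls, with values from duplicates.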

[1] = compound: CCCS(=O)(=O)Nc1ccc(F)c(C(=O)c2c[nH]c3ncc(Cl)cc23)c1F
Procedure, shortened: as §1

[2] = compound: CC[C@@H]1C(=O)N(C)c2cnc(Nc3ccc(C(=O)NC4CCN(C)CC4)cc3OC)nc2N1C1CCCC1
Procedure, shortened: as §1

volasertib = compound: CC[C@@H]1C(=O)N(C)c2cnc(Nc3ccc(C(=O)N[C@H]4CC[C@H](N5CCN(CC6CC6)CC5)CC4)cc3OC)nc2N1C(C)C [volasertib]
Procedure, shortened: as §1

[3] = compound: CCn1c(C(=O)N(C2CC2)C2CC2)cc2c3c(ncn3C)c(Nc3cc(C)n(C)n3)nc21
Procedure, shortened: as §1

[4] = compound: CCn1cc(-c2ccnc3[nH]c(-c4cccc(CN(C)C)c4)cc23)c(-c2ccc(NC(=O)N(C)C)cc2)n1
Procedure, shortened: as §1

[5] = compound: CN1CCC(CNc2ccc3ncc(-c4cccc(OC(F)(F)F)c4)n3n2)CC1
Procedure, shortened: as §1

saracatinib = compound: CN1CCN(CCOc2cc(OC3CCOCC3)c3c(Nc4c(Cl)ccc5c4OCO5)ncnc3c2)CC1 [saracatinib]
Procedure, shortened: as §1

sotrastaurin = compound: CN1CCN(c2nc(C3=C(c4c[nH]c5ccccc45)C(=O)NC3=O)c3ccccc3n2)CC1 [sotrastaurin]
Procedure, shortened: as §1

alvocidib = compound: CN1CC[C@H](c2c(O)cc(O)c3c(=O)cc(-c4ccccc4Cl)oc23)[C@H](O)C1 [alvocidib]
Procedure, shortened: as §1

Tubastatin A = compound: CN1CCc2c(c3ccccc3n2Cc2ccc(C(=O)NO)cc2)C1 [Tubastatin A]
Procedure, shortened: as §1

[6] = compound: CNC(=O)C1=CC=CC=C1NC2=NC(=NC=C2Cl)NC3=C(C=C(C=C3)N4CCOCC4)OC
Procedure, shortened: as §1

defactinib = compound: CNC(=O)c1ccc(Nc2ncc(C(F)(F)F)c(NCc3nccnc3N(C)S(C)(=O)=O)n2)cc1 [defactinib]
Procedure, shortened: as §1

[7] = compound: CNc1nc(-c2ccc3c(N)n[nH]c3c2)cc(N2C[C@@H](C(=O)NC3CCCCC3)CC[C@H]2C)n1
Procedure, shortened: as §1

encorafenib = compound: COC(=O)N[C@@H](C)CNc1nccc(-c2cn(C(C)C)nc2-c2cc(Cl)cc(NS(C)(=O)=O)c2F)n1 [encorafenib]
Procedure, shortened: as §1

[8] = compound: COC(=O)[C@H](CCSC)NC(=O)C1=C(C=C(C=C1)NC[C@H](CS)N)C2=CC=CC=C2
Procedure, shortened: as §1

alisertib = compound: COc1cc(Nc2ncc3c(n2)-c2ccc(Cl)cc2C(c2c(F)cccc2OC)=NC3)ccc1C(=O)O [alisertib]
Procedure, shortened: as §1

[9] = compound: COc1cc2nc(-c3cc(F)ccc3O)nc(N[C@@H]3CNC[C@H]3C(C)(C)O)c2cc1OC
Procedure, shortened: as §1

gefitinib = compound: COc1cc2ncnc(Nc3ccc(F)c(Cl)c3)c2cc1OCCCN1CCOCC1 [gefitinib]
Procedure, shortened: as §1

barasertib = compound: CCN(CCCOc1ccc2c(Nc3cc(CC(=O)Nc4cccc(F)c4)[nH]n3)ncnc2c1)CCOP(=O)(O)O [barasertib]
Procedure, shortened: as §1

Measured: log2 fold change

SATB2 (UniProt Q9UPW6)
UniProt Q9UPW6, sequence (Q9UPW6 whole entry, looked up): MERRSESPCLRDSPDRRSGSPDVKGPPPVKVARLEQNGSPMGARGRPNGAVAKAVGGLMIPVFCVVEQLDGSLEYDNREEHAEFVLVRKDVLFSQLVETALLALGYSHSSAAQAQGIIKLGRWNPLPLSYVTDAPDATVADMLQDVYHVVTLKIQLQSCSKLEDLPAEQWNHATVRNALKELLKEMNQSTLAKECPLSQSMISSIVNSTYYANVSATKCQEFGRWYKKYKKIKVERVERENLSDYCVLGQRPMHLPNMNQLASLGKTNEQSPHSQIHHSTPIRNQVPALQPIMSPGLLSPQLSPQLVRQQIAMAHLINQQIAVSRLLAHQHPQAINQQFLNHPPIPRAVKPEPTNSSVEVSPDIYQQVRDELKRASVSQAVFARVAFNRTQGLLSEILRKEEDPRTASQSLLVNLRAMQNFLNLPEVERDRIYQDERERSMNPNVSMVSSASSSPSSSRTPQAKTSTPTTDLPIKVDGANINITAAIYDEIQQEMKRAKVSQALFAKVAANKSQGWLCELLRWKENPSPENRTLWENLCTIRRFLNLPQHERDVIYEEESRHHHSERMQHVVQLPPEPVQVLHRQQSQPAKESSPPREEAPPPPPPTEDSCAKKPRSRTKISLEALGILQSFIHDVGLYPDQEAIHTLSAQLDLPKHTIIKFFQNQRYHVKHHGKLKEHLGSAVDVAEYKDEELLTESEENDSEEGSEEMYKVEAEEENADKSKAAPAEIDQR
inactive: vemurafenib 0.002 | [1] 0 | [2] 0.023 | volasertib 0.007 | [3] 0.009 | [4] 0.074 | [5] 0.016 | saracatinib -0.026 | sotrastaurin 0.032 | alvocidib 0.047 | Tubastatin A -0.096 | [6] -0.019 | defactinib -0.022 | [7] -0.031 | encorafenib 0.053 | [8] -0.022 | alisertib 0.024 | [9] -0.008 | gefitinib 0.01

RBM45 (UniProt Q8IUH3)
UniProt Q8IUH3, sequence (Q8IUH3 whole entry, looked up): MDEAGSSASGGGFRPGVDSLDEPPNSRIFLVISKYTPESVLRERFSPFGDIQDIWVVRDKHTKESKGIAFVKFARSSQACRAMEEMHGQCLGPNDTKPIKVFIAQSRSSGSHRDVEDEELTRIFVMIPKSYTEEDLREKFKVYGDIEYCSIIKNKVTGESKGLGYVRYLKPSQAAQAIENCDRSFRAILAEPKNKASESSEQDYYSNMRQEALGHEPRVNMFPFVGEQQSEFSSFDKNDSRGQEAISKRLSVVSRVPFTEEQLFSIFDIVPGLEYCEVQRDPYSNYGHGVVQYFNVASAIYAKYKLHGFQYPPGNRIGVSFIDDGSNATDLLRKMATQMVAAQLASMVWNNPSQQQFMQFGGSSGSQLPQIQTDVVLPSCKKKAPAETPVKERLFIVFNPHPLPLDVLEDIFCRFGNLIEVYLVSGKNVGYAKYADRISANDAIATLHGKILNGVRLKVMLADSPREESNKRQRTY
inactive: [1] 0.12 | volasertib -0.207 | [4] 0.128 | [5] -0.015 | sotrastaurin 0.077 | alvocidib 0.013 | alisertib -0.136 | [9] 0.055 | gefitinib -0.03

RNASEH1 (UniProt O60930)
UniProt O60930, sequence (O60930 whole entry, looked up): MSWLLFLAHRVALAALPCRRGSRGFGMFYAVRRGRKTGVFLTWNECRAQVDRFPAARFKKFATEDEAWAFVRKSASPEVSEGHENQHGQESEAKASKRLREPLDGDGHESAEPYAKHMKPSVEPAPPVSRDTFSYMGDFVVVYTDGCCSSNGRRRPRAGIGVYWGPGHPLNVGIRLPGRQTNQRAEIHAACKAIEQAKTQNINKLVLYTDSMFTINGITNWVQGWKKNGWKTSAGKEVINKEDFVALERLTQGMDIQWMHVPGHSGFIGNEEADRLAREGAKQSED
inactive: [4] -0.023 | [5] -0.002 | alvocidib 0.024

RALGAPB isoform 3 (UniProt Q86X10)
UniProt Q86X10, sequence (Q86X10 whole entry, looked up): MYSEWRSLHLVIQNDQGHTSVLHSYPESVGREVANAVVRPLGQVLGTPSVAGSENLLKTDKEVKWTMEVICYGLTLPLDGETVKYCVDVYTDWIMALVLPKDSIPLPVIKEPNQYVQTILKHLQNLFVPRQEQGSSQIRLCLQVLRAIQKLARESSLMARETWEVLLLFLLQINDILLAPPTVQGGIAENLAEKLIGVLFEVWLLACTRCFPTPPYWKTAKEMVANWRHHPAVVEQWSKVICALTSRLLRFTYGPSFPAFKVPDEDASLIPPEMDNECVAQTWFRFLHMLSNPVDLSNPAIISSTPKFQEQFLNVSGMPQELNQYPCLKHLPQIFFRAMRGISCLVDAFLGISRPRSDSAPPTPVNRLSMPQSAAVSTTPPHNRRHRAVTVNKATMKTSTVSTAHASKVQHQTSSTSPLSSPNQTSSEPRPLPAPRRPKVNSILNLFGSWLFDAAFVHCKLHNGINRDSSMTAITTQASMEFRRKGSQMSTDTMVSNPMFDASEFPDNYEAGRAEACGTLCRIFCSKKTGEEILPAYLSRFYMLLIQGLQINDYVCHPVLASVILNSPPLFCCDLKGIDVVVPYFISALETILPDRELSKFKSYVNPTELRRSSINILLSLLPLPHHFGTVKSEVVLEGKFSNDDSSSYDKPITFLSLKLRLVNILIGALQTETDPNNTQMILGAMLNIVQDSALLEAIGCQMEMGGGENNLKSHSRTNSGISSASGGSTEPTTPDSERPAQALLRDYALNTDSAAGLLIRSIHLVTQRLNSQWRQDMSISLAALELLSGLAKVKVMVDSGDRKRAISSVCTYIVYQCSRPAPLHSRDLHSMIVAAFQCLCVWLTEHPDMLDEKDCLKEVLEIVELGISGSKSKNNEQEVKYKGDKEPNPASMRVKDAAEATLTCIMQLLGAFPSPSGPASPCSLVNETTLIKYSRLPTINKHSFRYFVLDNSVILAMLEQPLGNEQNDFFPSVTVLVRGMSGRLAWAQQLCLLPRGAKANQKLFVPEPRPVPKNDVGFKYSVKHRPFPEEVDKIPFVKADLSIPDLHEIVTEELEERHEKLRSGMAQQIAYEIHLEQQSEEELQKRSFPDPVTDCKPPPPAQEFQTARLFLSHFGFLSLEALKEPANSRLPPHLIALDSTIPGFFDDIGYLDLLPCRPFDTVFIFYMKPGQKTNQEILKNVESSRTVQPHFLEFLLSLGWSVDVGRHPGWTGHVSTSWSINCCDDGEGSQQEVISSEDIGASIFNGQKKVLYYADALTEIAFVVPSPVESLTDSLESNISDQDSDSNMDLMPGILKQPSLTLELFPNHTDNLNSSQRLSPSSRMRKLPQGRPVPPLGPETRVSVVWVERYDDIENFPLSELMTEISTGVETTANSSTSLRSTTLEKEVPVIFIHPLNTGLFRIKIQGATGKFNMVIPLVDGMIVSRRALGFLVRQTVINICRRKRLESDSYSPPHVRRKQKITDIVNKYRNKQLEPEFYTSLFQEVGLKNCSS
inactive: barasertib -0.005 | [2] -0.076 | [4] -0.139 | [5] 0.004 | saracatinib -0.343 | alvocidib 0.161 | [7] 0.064 | encorafenib 0.073 | [8] 0.107
